AmpC no deterg = inhibitors of E. coli AmpC beta-lactamase without detergent | P00811 | AmpC nitrocefin hydrolysis, absorbance 480 nm, 0.0001% Triton | Potency, µM (titrated, usually from 57.1 µM), actives largely listed as inhibitors | 330,000 tested, 0.52% active; note: nearly all actives have a fitted effect of over 20% in size
Target sequence (P00811 whole entry, looked up): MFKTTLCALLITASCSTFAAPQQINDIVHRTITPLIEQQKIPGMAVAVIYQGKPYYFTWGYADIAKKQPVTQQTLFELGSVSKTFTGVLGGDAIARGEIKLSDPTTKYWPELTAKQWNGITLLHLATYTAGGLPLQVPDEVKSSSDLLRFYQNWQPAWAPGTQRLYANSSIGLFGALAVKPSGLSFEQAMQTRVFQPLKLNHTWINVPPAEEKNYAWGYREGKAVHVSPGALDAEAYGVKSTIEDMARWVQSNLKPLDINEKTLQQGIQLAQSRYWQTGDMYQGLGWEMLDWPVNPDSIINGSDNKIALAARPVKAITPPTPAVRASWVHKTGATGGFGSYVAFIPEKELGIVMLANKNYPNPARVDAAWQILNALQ
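20 mM phosphate pH 7.0 + 0.01% (detergent screen) or 0.0001% Triton X-100; 5.3 nM AmpC reagent; cpd preinc 15 min RT; nitrocefin (800 uM stock) to start; A480 q20 s × 4 min; Activity was normalised to no-enzyme and no-compound control wells.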
Shiga inhibitor = blocks Shiga toxin action in Vero cells | inhibition, % at 38.7 µM | 290,000 tested, 9.2% active | Vero cells, Shiga toxin protein synthesis inhibition reporter; in the data active = inhibition mostly above about 28%, no sharp cut-off; inactive = mostly below about 43%
SARS PLP yeast = SARS-CoV PLP inhibition in yeast; S. cerevisiae expressing SARS-CoV PLpro, growth rescue; Potency, µM (top dose mostly 32.9 µM), usual class: activators; 330,000 tested, 0.19% active; calls by dose curve; note: nearly all actives have a fitted effect of over 55% in size
AmpC inh detg = AmpC beta-lactamase inhibition with detergent present | Potency, µM (titrated, usually from 114 µM), actives largely listed as inhibitors | AmpC hydrolysis of nitrocefin, absorbance 480 nm, 0.01% Triton | P00811 | 370,000 tested, 0.041% active | AID 485294; note: nearly all actives have a fitted effect of over 25% in size
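AmpC (5.3 nM in the dispensed reagent) in 20 mM phosphate pH 7.0 with 0.01% (detergent screen) or 0.0001% Triton X-100 was preincubated with compounds for 15 min at room temperature. Nitrocefin was then added from an 800 uM solution, and hydrolysis was followed at 480 nm.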
AMA1 RON2 block = disrupts binding of P. falciparum AMA1 to RON2; Potency, µM (doses to about 58.2 µM), actives largely listed as inhibitors; AlphaScreen AMA1-biotinylated RON2 peptide binding; AID 720542; 360,000 tested, 0.2% active; note: nearly all actives have a fitted effect of over 45% in size
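AMA1 (3D7) with his tag at 25 nM final met compounds first, then biotinylated RON2 peptide at 25 nM; detection used donor plus acceptor beads, 10 µg/mL apiece, read by AlphaScreen after 30 min at room temperature.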
CHX counter = counter-screen hit for Shiga toxin inhibitors, cycloheximide. 300,000 tested, 12% active. cell reporter, cycloheximide protein synthesis inhibition counterscreen. max response, %; in the data active = max response mostly above about 13%, no sharp cut-off; inactive = mostly below about 14%; note: read at 38.3 µM for the half of the compounds with a filed dose
A number is an active result; - = inactive; ? = inconclusive; . = no result given; [ ] = remark or other dose. Shown is part of a subset that was picked to be rich in hits. Unless noted, calls come from the whole dose curve; as a rule, active = well fitted curve in the direction sought with a large enough effect; inconclusive = small, poorly fitted or top-dose-only effect, or another doubt; inactive = no such curve, though single readings can be large; an effect the other way counts as inactive or inconclusive.

SMILES	AmpC no deterg	Shiga inhibitor	SARS PLP yeast	AmpC inh detg	AMA1 RON2 block	CHX counter
Cc1cc(=O)[nH]c(SCC(=O)Nc2nc(-c3ccccc3)c(-c3ccccc3)o2)n1	-	-	-	-	-	16
O=C(CSc1nnc(-c2ccncc2)n1Cc1ccccc1)NCCc1ccccc1	-	-	-	-	-	-
O=C1CCCC(O)=C1N=Nc1ccc2c(c1)OCO2	-	48	-	-	-	76
COc1ccc(C(=O)OCC(=O)c2c[nH]c3ccccc23)cc1OC	-	.	-	-	-	.
CCOC(=O)N/N=C\c1ccccc1OC/C=C/c1ccccc1	-	55	-	-	-	34
O=C(Cn1cccc1C(=O)c1ccccc1)NCc1ccc(F)cc1	-	-	-	-	-	15.5
COc1ccc(/C(C)=N/OC/C(O)=C(\C#N)c2nc3ccccc3[nH]2)c(OC)c1	14µM	-	-	-	-	-
COc1ccc(NC(=O)c2ccccc2NC(=O)C2CC=CCC2C(=O)O)cc1 (stereo not given)	-	88	.	-	-	41
O=C(/C=C/c1cn(-c2ccccc2)nc1-c1cccnc1)c1ccco1	-	-	-	-	-	25
O=C(Nc1nc2c(s1)CCCC2)c1cc(-c2ccncc2)nc2ccccc12	-	-	-	-	-	-
CCOc1ccc(S(=O)(=O)N2CCCC(C(=O)Nc3ccccc3)C2)cc1 (stereo not given)	-	-	-	-	-	-
COc1ccc(NC(=O)n2ncc3cc(Cl)ccc32)cc1OC	-	56	-	-	-	47
O=C(Nc1ccc2c(c1)OCO2)Nc1ccc(F)cc1F	-	86.7	-	-	-	65.0
O=C(O)c1ccc(CSc2ccccn2)cc1	-	-	-	-	-	-
NC(=O)N/N=C/c1c(F)c(F)c(F)c(F)c1F	-	-	-	-	-	-
CNc1oc(/C=C/c2ccccc2)nc1C#N	-	122	-	-	-	78
Cc1cc(C(=O)O/N=C(\N)c2ccncc2)ccc1[N+](=O)[O-]	-	80.5	-	-	-	40.9
COc1ccccc1NC(=O)COC(=O)CN1C(=O)C(=O)c2ccccc21	-	-	-	-	-	-
COc1ccc(-c2ccnc3ncnn23)cc1	-	-	-	-	-	-
CC(/C=N/NC(=O)c1cccs1)=C\c1ccccc1	-	145	-	?	-	42
C[C@H](CO)N1C[C@H](C)[C@@H](CN(C)Cc2ccc(Cl)c(Cl)c2)Oc2c(NC(=O)c3ccncc3)cccc2C1=O	-	.	-	.	-	.
O=c1c2ccccc2nc(SCc2cc([N+](=O)[O-])cc3c2OCOC3)n1-c1ccccc1	-	-	-	-	-[2.32 µM]	-
O=C(Nn1c(SCc2cccc([N+](=O)[O-])c2)nc2ccccc2c1=O)c1ccccc1	-	123	-	-	-	81
Cc1ccsc1/C=N/NC(=O)Nc1ccccc1	-	57	-	?	-	31
C/C(=N\OCc1ccc(C#N)cc1)c1cc2ccccc2o1	-	-	-	-	-	-
SMILES	AmpC no deterg	Shiga inhibitor	SARS PLP yeast	AmpC inh detg	AMA1 RON2 block	CHX counter
OCC1CCCN(C(=S)Nc2ccc(Oc3ccccc3)cc2)C1 (stereo not given)	-	80.5	-	-	-	43.1
COc1ccc(-c2ccc(C3C4C=CCC(C)C4C(=O)N3Cc3ccccc3)c(F)c2)cc1OC (stereo not given)	.	-	.	.	.	-
Cc1ccc(NP(=O)(Oc2ccccc2)Oc2ccccc2)cc1	.	.	.	.	-	.
Cc1ccccc1CS(=O)(=O)Cc1ccc(C(=O)NCc2ccccn2)o1	-	-	-	-	-	-
C=CCc1ccc(OCCOCCN(C)C)c(OC)c1	-	-	-	-	-	-
Cc1nnc(-c2cnn(C)c2N)n1CCCN(C)C	-	-	-	-	-	-
CCCn1c(C)cc(C(=O)COc2ccc(S(=O)(=O)N(CC)CC)cc2[N+](=O)[O-])c1C	-	-	-	-	-	-
COc1ccc(S(=O)(=O)CCC(=O)N2CCN(c3ccc(F)cc3)CC2)cc1	-	-	-	-	-	-
C=CCN=Cc1sc2ccc(OCC)cc2c1O	-	153	-	-	.	51
Cc1cccc(-n2c(SCc3cc(=O)n4ccsc4n3)nc3ccccc32)c1	-	-	-	-	-	20.3
Cc1ccc(C(=O)NC2CCCC2)s1	-	-	-	-	-	11.2
Cc1cc(C)c2nc3sc(C(=O)N4CCOCC4)c(N)c3cc2c1	-	101	-	-	-	29
Oc1c(Br)cc(Br)cc1CNc1ccccn1	-	-	-	-	-	-

Source: PubChem (National Center for Advancing Translational Sciences (NCATS))
